“And” between values parts separate entries of the source, which are not always exact repeats. Equal entries are not always repeated. Where a structure was tested more than once in an assay, its records may differ in their call. The source made the active and inactive calls. Rule for the calls: active = hit-call score of the fitted dose curve at least 0.9, where 1 is the maximum; inactive = score below 0.9.
Columns and labels:
[1] = read-out: Intercellular Adhesion Molecule 1 (ICAM1), ICAM1 (gene 3383); assay: BSK_BE3C_ICAM1: BioMAP Diversity Plus: BE3C Assay for Intercellular Adhesion Molecule 1 (ICAM1) Biomarker Activity (AID 2284278); conditions: primary human bronchial epithelial cells
In short: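 Here, ICAM-1 levels on confluent human bronchial epithelial primary cells are read by ELISA at 24 h after chemical dosing. Parallel SRB staining (0.1% after 10% TCA fixation, 560 nm) checks cytotoxicity.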

[2] = read-out: Interferon-inducible T-cell alpha chemoattractant (ITAC), CXCL11 (gene 6373); assay: BSK_BE3C_ITAC: BioMAP Diversity Plus: BE3C Assay for Interferon-inducible T-cell alpha chemoattractant (ITAC) Biomarker Activity (AID 2284279); conditions: primary human bronchial epithelial cells
In short: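 Steps: dose human bronchial epithelial cells with chemical; incubate 24 h; measure I-TAC by ELISA; fit endpoint in positive direction against DMSO control. Cytotoxicity was checked in parallel cultures by SRB staining at harvest.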

[3] = read-out: Interleukin-8 (IL8), CXCL8 (gene 3576); assay: BSK_BE3C_IL8: BioMAP Diversity Plus: BE3C Assay for Interleukin-8 (IL8) Biomarker Activity (AID 2284280); conditions: primary human bronchial epithelial cells
In short: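 Primary human bronchial epithelial cells (BE3C system) were exposed to test chemical for 24 h, and IL-8 levels were then measured by ELISA. Activity was fitted in the positive (gain-of-signal) direction against a DMSO negative-control baseline.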

[4] = read-out: Epidermal growth factor receptor (EGFR), EGFR (gene 1956); assay: BSK_BE3C_EGFR: BioMAP Diversity Plus: BE3C Assay for Epidermal growth factor receptor (EGFR) Biomarker Activity (AID 2284281); conditions: primary human bronchial epithelial cells
In short: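 Human primary bronchial epithelial cells were exposed to compound for 24 h, and cell-surface EGFR was then quantified by ELISA. Activity was fitted in the positive direction against the DMSO vehicle baseline.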

KRT18 (gene 3875) = assay: BSK_BE3C_Keratin818: BioMAP Diversity Plus: BE3C Assay for Keratin 818 Biomarker Activity (AID 2284282); conditions: primary human bronchial epithelial cells
In short: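 Keratin 8/18 levels, detected by ELISA, served as the endpoint after 24 h chemical exposure of primary human bronchial epithelial cells. Gain of signal relative to DMSO negative control defined activity.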

[5] = read-out: Matrix Metallopeptidase 9 (MMP9), MMP9 (gene 4318); assay: BSK_BE3C_MMP9: BioMAP Diversity Plus: BE3C Assay for Matrix Metallopeptidase 9 (MMP9) Biomarker Activity (AID 2284283); conditions: primary human bronchial epithelial cells
In short: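 Human primary bronchial epithelial cells exposed 24 h to compound. MMP9 quantified by ELISA. SRB total-protein staining of parallel cultures assesses cytotoxicity. Positive-direction fit relative to DMSO.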

[6] = read-out: Plasminogen activator inhibitor-1 (PAI1), SERPINE1 (gene 5054); assay: BSK_CASM3C_PAI1: BioMAP Diversity Plus: CASM3C Assay for Plasminogen activator inhibitor-1 (PAI1) Biomarker Activity (AID 2284284); conditions: primary human coronary artery smooth muscle cells;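 note: PAI-1 protein level measured by ELISA 24 h after dosing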
[7] = read-out: Monocyte Chemoattractant Protein-1 (MCP1), CCL2 (gene 6347); assay: BSK_hDFCGF_MCP1: BioMAP Diversity Plus: hDFCGF Assay for Monocyte Chemoattractant Protein-1 (MCP1) Biomarker Activity (AID 2284285); conditions: primary human foreskin fibroblasts
In short: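 MCP-1 ELISA readout was taken 24 hours after dosing primary human dermal fibroblasts in the hDFCGF system, with DMSO as baseline. Parallel sulforhodamine B staining of total protein tracked overt cytotoxicity.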

[8] = read-out: Intercellular Adhesion Molecule 1 (ICAM1), ICAM1 (gene 3383); assay: BSK_hDFCGF_ICAM1: BioMAP Diversity Plus: hDFCGF Assay for Intercellular Adhesion Molecule 1 (ICAM1) Biomarker Activity (AID 2284287); conditions: primary human foreskin fibroblasts
In short: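 ICAM-1 ELISA readout 24 h after dosing, DMSO as baseline, in human dermal foreskin fibroblast cultures. Cytotoxicity checked in parallel wells by SRB staining (0.1% SRB, 10% TCA fixation, 560 nm).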

[9] = read-out: TIMP metallopeptidase inhibitor 2 (TIMP2), TIMP2 (gene 7077); assay: BSK_hDFCGF_TIMP2: BioMAP Diversity Plus: hDFCGF Assay for TIMP metallopeptidase inhibitor 2 (TIMP2) Biomarker Activity (AID 2284289); conditions: primary human foreskin fibroblasts
In short: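 Primary human foreskin fibroblasts in the hDFCGF system, dosed for 24 h; TIMP-2 level measured by ELISA, fitted in the positive direction against DMSO; cytotoxicity checked in parallel by sulforhodamine B total protein staining.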

[10] = read-out: Thrombomodulin, THBD (gene 7056); assay: BSK_LPS_Thrombomodulin: BioMAP Diversity Plus: LPS Assay for Thrombomodulin Biomarker Activity (AID 2284296); conditions: primary human HUVEC with PBMC
In short: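 Thrombomodulin on the surface of LPS-activated endothelial/PBMC co-cultures was quantified by ELISA at 24 hours post-dosing, with DMSO as baseline. Parallel SRB total-protein staining flagged overt cytotoxicity.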

[11] = read-out: Plasminogen activator inhibitor-1 (PAI1), SERPINE1 (gene 5054); assay: BSK_MyoF_PAI1: BioMAP Diversity Plus: MyoF Assay for Plasminogen activator inhibitor-1 (PAI1) Biomarker Activity (AID 2284256); conditions: primary human lung fibroblasts
In short: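 Primary human lung fibroblasts treated with chemical for 24 h; PAI-1 levels quantified by ELISA relative to DMSO. Cytotoxicity was assessed in parallel cultures by SRB total-protein staining (0.1% SRB after 10% TCA fixation, 560 nm).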

[12] = read-out: Interleukin-8 (IL8), CXCL8 (gene 3576); assay: BSK_MyoF_IL8: BioMAP Diversity Plus: MyoF Assay for Interleukin-8 (IL8) Biomarker Activity (AID 2284261); conditions: primary human lung fibroblasts
In short: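 Human lung fibroblast (MyoF system) cultures dosed for 24 h, then IL-8 measured by ELISA. Response taken relative to DMSO; parallel SRB total-protein staining for cytotoxicity.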

Decorin, DCN (gene 1634) = assay: BSK_MyoF_Decorin: BioMAP Diversity Plus: MyoF Assay for Decorin Biomarker Activity (AID 2284265); conditions: primary human lung fibroblasts
In short: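 Human lung fibroblast cultures were dosed for 24 h, and decorin was then measured by ELISA. Parallel cultures were stained with sulforhodamine B for total protein as a cytotoxicity check. Gain of signal was fitted relative to DMSO.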

[13] = BSK_MyoF_SRB: Viability Assessment in the BioMAP Diversity Plus: MyoF Assay (AID 2284267); conditions: primary human lung fibroblasts;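 note: total protein by SRB absorbance in parallel cultures as cytotoxicity measure; cells assessed 24 h after compound addition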
In short: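 Confluent human lung fibroblasts were exposed to test chemicals for 24 h. Parallel wells were then fixed in 10% TCA, stained with 0.1% sulforhodamine B and measured at 560 nm. DMSO served as baseline for curve fitting.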

[14] = read-out: Matrix Metallopeptidase 1 (MMP1), MMP1 (gene 4312); assay: BSK_MyoF_MMP1: BioMAP Diversity Plus: MyoF Assay for Matrix Metallopeptidase 1 (MMP1) Biomarker Activity (AID 2284268); conditions: primary human lung fibroblasts
In short: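 Human lung fibroblast primary cells; MMP1 measured by ELISA 24 h after dosing, fitted in the positive direction relative to DMSO. Parallel SRB staining (0.1%, after 10% TCA fixation, 560 nm) assesses overt cytotoxicity.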

[15] = read-out: TIMP metallopeptidase inhibitor 1 (TIMP1), TIMP1 (gene 7076); assay: BSK_MyoF_TIMP1: BioMAP Diversity Plus: MyoF Assay for TIMP metallopeptidase inhibitor 1 (TIMP1) Biomarker Activity (AID 2284269); conditions: primary human lung fibroblasts
In short: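 Primary human lung fibroblasts, MyoF multiplex system; chemical exposure 24 h; TIMP-1 by ELISA; positive fitting direction vs DMSO control.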

[16] = IUF_NPC2c_oligodendrocyte_migration_120hr: Leibniz Research Institute for Environmental Medicine (IUF) 120-hour Neural Progenitor Cell Migration Assay for Oligodendrocyte Migration (NPC2c) (AID 2284297);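 note: O4-positive oligodendrocyte migration distance divided by radial glia migration distance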
In short: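 Human fetal neural progenitor spheres (0.3 mm) are plated on poly-D-lysine/laminin in N2 differentiation medium and exposed for 120 h, with half-medium renewal at day 3. Oligodendrocyte (O4+) migration distance comes from ICC imaging, normalised to radial glia migration.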

[17] = IUF_NPC2a_radial_glia_migration_120hr: Leibniz Research Institute for Environmental Medicine (IUF) 120-hour Neural Progenitor Cell Migration Assay for Radial Glia Migration (NPC2a) (AID 2284298)
In short: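 Human fetal-cortex neural progenitor spheres (0.3 mm) plated on poly-D-lysine/laminin in N2 differentiation medium, exposed 120 h at 37C with half-medium renewal at day 3. Radial glia migration distance (um) measured from Hoechst-stained nuclei images; DMSO baseline.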

[18] = IUF_NPC2a_radial_glia_migration_72hr: Leibniz Research Institute for Environmental Medicine (IUF) 72-hour Neural Progenitor Cell Migration Assay for Radial Glia Migration (NPC2a) (AID 2284299)
In short: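 Single 0.3 mm neurospheres were plated per well in N2 differentiation medium and exposed from the start of differentiation. After 72 hours, brightfield images were taken and radial glia migration from the sphere core edge was measured manually in four directions, averaged per well.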

Measured: AC50

CCCCC(CC)COCC1CO1 (centres undefined)
inactive: [1] | [2] | [3] | [4] | KRT18 (gene 3875) | [5] | [6] | [7] | [8] | [9] | [10]

CCCCNc1ccc(NCCCC)c2c1C(=O)c1ccccc1C2=O
inactive: [11] | [12] | Decorin, DCN (gene 1634) | [13] | [14] | [15]

CCCCCCCCc1ccc(Nc2ccc(CCCCCCCC)cc2)cc1
inactive: [11] | [12] | Decorin, DCN (gene 1634) | [13] | [14] | [15]

C/C=C\C/C=C/CCCCCCCCOC(C)=O
active: [11] 20 µM
inactive: [12] | Decorin, DCN (gene 1634) | [13] | [14] | [15]

O=C1CCCN1CCO
inactive: [1] | [2] | [3] | [4] | KRT18 (gene 3875) | [5] | [6] | [7] | [8] | [9] | [10]

O=Nc1ccc(O)cc1
inactive: [11] | [12] | Decorin, DCN (gene 1634) | [13] | [14] | [15]

COc1ccc2nc(N)sc2c1
inactive: [11] | [12] | Decorin, DCN (gene 1634) | [13] | [14] | [15]

c1ccc2c(c1)ccc1ncccc12
inactive: [11] | [12] | Decorin, DCN (gene 1634) | [13] | [14] | [15]

C=C[Si](OC(C)=O)(OC(C)=O)OC(C)=O
inactive: [1] | [2] | [3] | [4] | KRT18 (gene 3875) | [5] | [6] | [7] | [8] | [9] | [10]

c1ccc(-c2ccccn2)nc1
inactive: [11] | [12] | Decorin, DCN (gene 1634) | [13] | [14] | [15]

Nc1ncn([C@@H]2O[C@H](CO)[C@@H](O)[C@H]2O)c(=O)n1
inactive: [16] | [17] | [18]

CCOC(=O)c1ccccc1C(=C1C=C(Br)C(=O)C(Br)=C1)c1cc(Br)c(O)c(Br)c1
inactive: [4] | [6] | [10]
active: [1] 5.49 µM and 5.66 µM | [2] 3.9 µM and 3.63 µM | [3] 7.85 µM and 7.6 µM | KRT18 (gene 3875) 3.98 µM and 4.84 µM | [5] 4.52 µM and 2.5 µM | [7] 3.51 µM and 3.62 µM | [8] 4.29 µM and 4.91 µM | [9] 3.49 µM and 3.46 µM | [10] 10.3 µM

CC1OC1C1CCC2(C)OC2C1 (centres undefined)
inactive: [11] | [12] | Decorin, DCN (gene 1634) | [13] | [14] | [15]

O=C(Cl)c1cc(C(=O)Cl)cc(C(=O)Cl)c1
active: [11] 39.1 µM | [13] 34.7 µM | [14] 31.9 µM | [15] 31.2 µM
inactive: Decorin, DCN (gene 1634)

CC(C)(c1cc(Br)c(OCCO)c(Br)c1)c1cc(Br)c(OCCO)c(Br)c1
active: [11] 9.61 µM | [12] 10.6 µM | Decorin, DCN (gene 1634) 9.76 µM | [13] 5.78 µM | [14] 9.32 µM | [15] 9.33 µM

C=CC=CC=CCCCCC
inactive: [11] | [12] | Decorin, DCN (gene 1634) | [13] | [14] | [15]

c1ccc2c(c1)ccc1cc3c(ccc4ccccc43)cc12
inactive: [11] | [12] | Decorin, DCN (gene 1634) | [13] | [14] | [15]

CCCCC/C=C\C/C=C\CCCCCCCC(=O)OC
active: [14] 31.2 µM
inactive: [11] | [12] | Decorin, DCN (gene 1634) | [13] | [15]

CCCCCCCCCCCCCCCC[N+](C)(C)CC
inactive: [12]
active: [11] 2.65 µM | Decorin, DCN (gene 1634) 5.5 µM | [13] 1.39 µM | [14] 9.34 µM | [15] 2.73 µM

CC1(C)S[C@@H]2[C@H](NC(=O)COc3ccccc3)C(=O)N2[C@H]1C(=O)O
inactive: [16] | [17] | [18]

From PubChem BioAssay (EPA / NIEHS)
